Screens as filed in PubChem BioAssay.
Only some compounds are listed: those with a hit (about 11% of all), similar ones and a draw of the others.
ALDH1A1 inh – qHTS Assay for Inhibitors of Aldehyde Dehydrogenase 1 (ALDH1A1); 220,000 tested, 7.3% active; Purified ALDH1A1, NADH fluorescence, propionaldehyde substrate; Aldehyde dehydrogenase 1A1 (Homo sapiens), P00352; Potency, µM (titrated, usually from 75.3 µM), most hits filed as inhibitors
PNC assembly inh – High Content Assay for Compounds that inhibit the Assembly of the Perinucleolar Compartment | PC3M PTB-GFP, PNC prevalence imaging, 16 h; hits give low values | activity change (PNC), negative = inhibition, % at 10 µM | 140,000 tested, 3.1% active;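 active = readout at or below -70, meaning at least 70% loss of cells showing the perinucleolar compartment, a nuclear body marking cancer cells; inconclusive = readout between -30 and a set limit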
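Read-out is percentage of cells bearing a perinucleolar compartment, from automated 20x imaging of fixed, Hoechst-stained PC3M PTB-GFP cells. Cells were seeded 4 h, then exposed 16 h to compound (23 nl of library stock) in duplicate plates.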
HPGD inh – qHTS Assay for Inhibitors of HPGD (15-Hydroxyprostaglandin Dehydrogenase) | Potency, µM, hits mostly inhibitors | purified HPGD, NADH fluorescence kinetic, PGE2 substrate | 15-hydroxyprostaglandin dehydrogenase [NAD(+)] (Homo sapiens), P15428 | 150,000 tested, 4.3% active
Target sequence (P15428 whole entry, looked up): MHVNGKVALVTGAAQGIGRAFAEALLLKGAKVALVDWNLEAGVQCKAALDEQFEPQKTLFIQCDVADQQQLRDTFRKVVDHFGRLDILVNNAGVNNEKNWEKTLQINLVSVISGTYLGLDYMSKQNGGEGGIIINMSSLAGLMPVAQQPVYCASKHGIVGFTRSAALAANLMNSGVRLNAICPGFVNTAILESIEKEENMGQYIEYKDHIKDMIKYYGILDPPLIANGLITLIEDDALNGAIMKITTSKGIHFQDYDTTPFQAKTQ
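NADH formation kinetics: reaction with 30 uM PGE2 and 1 mM NAD+ (final), 20 nM enzyme, Tris-HCl pH 8 with Tween 20, after 15 min compound preincubation at room temperature. Fluorescence change, last versus first of five reads.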
A number is an active result; [ ] = dose if it differs, or a comment. Unless noted, calls come from the whole dose curve; as a rule, active = well fitted inhibition curve with a large enough effect (not every such curve was filed as active); inconclusive = small, poorly fitted or top-dose-only effect, or another doubt; inactive = no such curve, though single readings can be large or run the other way.

What do the screens show for `CCSc1nc(CC)c2c(c1C#N)CCCC2`?
ALDH1A1 inh: inactive; PNC assembly inh: inactive; HPGD inh: inactive

How did COc1ccc(C2CC(c3ccccc3)=NN2C(=S)Nc2ccccc2)cc1 (configuration not stated) do in these assays?
ALDH1A1 inh: inactive

What do the screens show for `COc1ccc(CCNC2=C(Cl)C(=O)N(CCc3ccc(OC)c(OC)c3)C2=O)cc1OC`?
ALDH1A1 inh: inactive; PNC assembly inh: inactive; HPGD inh: inactive

What do the screens show for `O=C(O)c1cc([N+](=O)[O-])ccc1NCCO`?
ALDH1A1 inh: inactive; PNC assembly inh: inactive; HPGD inh: inactive

Results for Cc1cc(C)n2nc(C(=O)Nc3ccc4c(c3)OCO4)nc2n1 ?
ALDH1A1 inh: inconclusive; PNC assembly inh: inactive; HPGD inh: 20µM

How did CCS(=O)(=O)c1ccc2c(c1)N(S(C)(=O)=O)CC(C(=O)NN)O2 (configuration not stated) do in these assays?
ALDH1A1 inh: 0.562µM

Results for CC(C)NC(=S)N/N=C1\CCCCC1C1CCCCC1 (configuration not stated) ?
ALDH1A1 inh: 6.31µM; PNC assembly inh: inactive; HPGD inh: inconclusive

What do the screens show for `Cc1ccc(NS(=O)(=O)c2ccc(Cl)c(C(=O)Nc3ccccc3-c3nc4ccccc4[nH]3)c2)cc1C`?
ALDH1A1 inh: inactive; PNC assembly inh: inactive; HPGD inh: inconclusive

How did O=C(OCc1cc2ccccc2[nH]c1=O)C1CCCO1 (configuration not stated) do in these assays?
ALDH1A1 inh: inconclusive; PNC assembly inh: inactive

Results for Cn1cnnc1SCC(=O)Nc1sc2c(c1C#N)CCCCC2 ?
ALDH1A1 inh: 7.1µM; PNC assembly inh: inconclusive; HPGD inh: inactive

What do the screens show for `CN1C[C@@H]2C(c3ccc(Cl)nc3)C3(c4ccccc4)CC2(C3)[C@H]1c1ccccc1` (some centres not stated)?
ALDH1A1 inh: inactive; HPGD inh: inactive

Results for Clc1ccc(-c2nn3c(C4COc5ccccc5O4)nnc3s2)cc1 (configuration not stated) ?
ALDH1A1 inh: 7.9µM; PNC assembly inh: inactive; HPGD inh: 13µM

How did O=C(O)CN(CC(=O)O)c1ccccc1 do in these assays?
ALDH1A1 inh: inactive[13.5 µM]; HPGD inh: inactive

Results for CC(C)NC(=O)CCCOc1ccc(Cl)cc1Cl ?
ALDH1A1 inh: inactive; PNC assembly inh: inactive; HPGD inh: 14µM

What do the screens show for `COC(=O)CNC(c1ccccc1Cl)c1cc(Br)ccc1NS(=O)(=O)c1ccc(C)cc1` (configuration not stated)?
ALDH1A1 inh: inactive; PNC assembly inh: inactive; HPGD inh: inactive

Results for CCN(CC)c1ccc(C2=NNC(=O)CC2C)cc1[N+](=O)[O-] (configuration not stated) ?
ALDH1A1 inh: 13µM; PNC assembly inh: inactive; HPGD inh: inactive

Results for CC(C)(C)OC(=O)N1CCC[C@H]1c1nnc(SC/C=C/c2ccccc2)o1 ?
ALDH1A1 inh: 22µM; PNC assembly inh: inactive

What do the screens show for `COCc1cc(C)nc(SCC[N+](C)(C)CC(=O)Nc2ccccc2)c1C#N`?
ALDH1A1 inh: inactive

Results for COc1ccc(S(=O)(=O)N2CCC(C(=O)NCc3cccs3)CC2)cc1 ?
ALDH1A1 inh: inactive

What do the screens show for `O=C(c1ccc(Br)cc1)c1cc([N+](=O)[O-])ccc1N1CCCCC1`?
ALDH1A1 inh: 2.8µM; PNC assembly inh: inconclusive; HPGD inh: inactive

What do the screens show for `COC(=O)/C(=C/c1ccco1)NC(=O)c1ccccc1`?
ALDH1A1 inh: inactive; PNC assembly inh: inactive; HPGD inh: inactive

What do the screens show for `O=C(O)CCCCCNS(=O)(=O)c1cccc2nsnc12`?
ALDH1A1 inh: inactive; PNC assembly inh: inactive; HPGD inh: inactive

What do the screens show for `O=C1c2cccc3cccc(c23)C(=O)N1OS(=O)(=O)c1ccc(Cl)cc1`?
ALDH1A1 inh: inconclusive; PNC assembly inh: inactive; HPGD inh: inconclusive

Results for O=c1[nH][nH]cc1C=Nc1ccccc1O ?
ALDH1A1 inh: inconclusive; PNC assembly inh: inactive; HPGD inh: inactive

Results for Nc1nc(-c2ccc3ccccc3c2)cc(-c2cc(-c3ccc4ccccc4c3)nc(N)n2)n1 ?
ALDH1A1 inh: inactive[13.5 µM]; HPGD inh: inactive

What do the screens show for `CCCn1c(SCC(=O)N2c3ccccc3CC2C)nnc1-c1ccco1` (configuration not stated)?
ALDH1A1 inh: inactive; PNC assembly inh: -100; HPGD inh: inactive
